Screening data as filed in PubChem BioAssay.
Wnt act = activates Wnt/beta-catenin signaling in a reporter cell assay; actives 1.2% (n = 300,000); AID 743398; activator, plate reader; activation, % at 9.35 µM; in the data active means activation above about 30%, passing the limit was not always enough;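 further: 0% = neutral control wells and 100% = positive control wells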
hcDAF12 agonist = H. contortus DAF-12 activation, primary screen | HEK293 hcDAF-12 lit1-tk-luc reporter, luminescence; 0% DMSO, 100% Δ7-dafachronic acid | actives 1.4% (n = 370,000) | activation, % at 6.8 µM | AID 652067;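 active means activation above the mean of all tested compounds plus 3 SD, cut at about 5.5% in these data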;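 further: 100% = response to 3 µM Δ7-dafachronic acid high control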
DAX1 inh = DAX1 (NR0B1) inhibition, primary screen | HEK293T StAR-luciferase reporter, SF-1/DAX-1 repression relief | inhibition, % at 6.8 µM | actives 1.1% (n = 370,000);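 active means inhibition above the mean over all tested compounds plus 3 SD, cut at about 3.6% in these data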;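 further: 0% = DAX-1 cells with DMSO and 100% = cells lacking DAX-1 with DMSO; higher inhibition means more luminescence from relief of DAX-1 repression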
esBAF inh = SWI/SNF esBAF complex inhibition; mouse ES cells, Bmi1-luciferase knock-in reporter, 24 h; 100% = twice the neutral-well signal; reporter increase, % at 12.5 µM; actives 2% (n = 350,000); in the data active means activation above about 40%;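 further: 0% = median of the plate's neutral control wells and 100% = double that signal; a rise in the Bmi1 reporter signal indicates esBAF inhibition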
hgDAF-12 ag = activates the H. glycines DAF-12 receptor ligand-binding domain | actives 1.8% (n = 370,000) | activation, % at 6.8 µM | HEK293 GAL4-hgDAF12 UAS-luciferase reporter, agonist luminescence; normalized to butyrate control;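 active means activation above a cutoff set at the mean of all screened compounds plus 3 SD, cut at about 10% in these data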;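 further: 0% = DMSO wells and 100% = sodium butyrate wells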
ssDAF-12 act = activators of S. stercoralis DAF-12 nuclear receptor; HEK293 ssDAF-12/GRIP1 lit1-tk-luc reporter, luminescence; % of 3 µM dafachronic acid response; activation, % at 6.8 µM; actives 1% (n = 370,000); AID 652126;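 active means activation above the mean over all tested compounds plus 3 SD, cut at about 0.9% in these data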;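 further: 0% = DMSO-only wells and 100% = 3 µM delta7-dafachronic acid wells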
* = called active by the depositor; ? = inconclusive; nt = not tested or not shown. Rows were chosen to be rich in hits. Some 4.2% of all compounds tested hit in one or more screens of this group.

SMILES	Wnt act	hcDAF12 agonist	DAX1 inh	esBAF inh	hgDAF-12 ag	ssDAF-12 act
OCCN(/C=N/c1nc(-c2ccc(Br)cc2)cs1)CCO	-1	2	0	41*	6	-1
C[C@H](CO)N1C[C@H](C)[C@H](CN(C)C(=O)CCCN(C)C)OCCCC[C@H](C)Oc2ccc(NC(=O)NC3CCCCC3)cc2C1=O	nt	nt	nt	0	nt	nt
COc1ccc(C(=O)COC(=O)c2ccc(N(C)C)cc2)cc1	-2	-1	-1	nt	5	-2
O=C(COc1ccc(Cl)cc1)Nc1cccc(-c2ccc(N3CCOCC3)nn2)c1	30	5	3	-38	12*	0
CCSc1nnc(NC(=O)C(C)(C)C)s1	20	1	0	51*	4	0
O=C(CSc1nnc(-c2cccs2)o1)OC1CCCCC1	-3	1	0	-3	2	-1
C[C@@H]1CN([C@@H](C)CO)C(=O)c2cccc(NC(=O)C3CC3)c2O[C@@H]1CN(C)C(=O)Nc1ccc2c(c1)OCO2	nt	nt	nt	-4	nt	nt
CCCc1ccc(OCc2nc(-c3ccc(NC(=O)c4ccco4)cc3)no2)cc1	nt	3	1	62*	8	-1
S=C(N/N=C/c1ccc(Br)cc1)N1CCCCC1	-3	3	2	50*	10	1.2*
Cn1cnc(S(=O)(=O)N[C@@H]2CC[C@H](CC(=O)Nc3ccc(-c4ccccc4)cc3)O[C@H]2CO)c1	nt	nt	nt	-5	nt	nt
NC(=O)c1ccc(Cn2c(C(=O)c3cc(Cl)c(N)c(Cl)c3)c3ccccc3[n+]2[O-])cc1	-3	3	-1	11	0	0
COc1ccc(C(c2c(O)ccc3ccccc23)N2CCOCC2)c(OC)c1 (stereo unspecified)	76*	5	1	nt	5	0
COCC(=O)Nc1ccc2c(c1)[C@@H]1C[C@@H](CC(=O)N(C)C)O[C@@H](CO)[C@@H]1O2	nt	nt	nt	0	nt	nt
COc1ccc(NC(=O)CN(C)S(=O)(=O)c2ccc(Br)s2)cc1	-1	-3	0	6	-3	-1
CCN1CCN(c2ncnc3c2cnn3-c2ccccc2)CC1	-2	-1	3	21	7	-1
O=C(O)c1cccc(N/N=C/c2cc(Br)cc(Br)c2O)c1	nt	2	1	77*	6	0
COc1ccc(-c2csc(CCn3nc(C)cc3C)n2)cc1	0	-1	0	nt	-1	-1
Cc1cccc(NC(=O)Nc2ccc(C)c(C)c2)n1	35*	6.2*	1	48*	7	1
COc1ccc(/C=C/C(=O)N2CCN(c3ccccn3)CC2)cc1OC	-2	0	0	4	-1	-2
Clc1ccc(-n2ncc3c(NCc4ccco4)ncnc32)cc1	60*	4	0	52*	13*	0
C[C@H]1CN([C@@H](C)CO)C(=O)Cc2cc(NC(=O)Nc3ccc(F)cc3)ccc2O[C@H]1CN(C)CC1CC1	nt	nt	nt	-4	nt	nt
Cn1c(-c2ccc(F)cc2)cc2onc(-c3c(F)cccc3Cl)c2c1=O	1	2	3	nt	11*	1
NC(N)=N/N=C/c1ccccc1	-13	-1	-1	nt	-1	-1
CCCNC(=O)c1cccc(COCC(F)(F)F)c1	-2	0	0	-6	0	-1
O=[N+]([O-])c1ccc(Cl)c(NC(=S)N2CCCC2)c1	3	2	0	52*	4	-1
SMILES	Wnt act	hcDAF12 agonist	DAX1 inh	esBAF inh	hgDAF-12 ag	ssDAF-12 act
CO[C@H]1CN(C)C(=O)c2ccc(NS(C)(=O)=O)cc2OC[C@H](C)N(C(=O)c2ccc3c(c2)OCO3)C[C@H]1C	nt	nt	nt	-3	nt	nt
COc1ccccc1-c1cnc2c(c1)C(=O)N([C@H](C)CO)C[C@@H](C)[C@H](CN(C)Cc1ccc(C(=O)O)cc1)O2	nt	nt	nt	-9	nt	nt
COc1ccc(-c2csc(NC(=O)C3=COCCO3)n2)cc1OC	35*	0	2	66*	8	0
C[C@@H]1CN([C@@H](C)CO)C(=O)Cc2cc(NC(=O)Cc3cn(C)c4ccccc34)ccc2O[C@H]1CN(C)S(=O)(=O)c1cccs1	nt	nt	nt	3	nt	nt
CC1CCN(c2ccc(NC(=S)NC(=O)c3ccco3)cc2)CC1	nt	-1	0	46*	5	-1
CC(C)(C)c1ccc(OCc2ccc(C(=O)Nc3cccnc3)o2)cc1	?	-3	0	63*	4	-1
COc1ccccc1/C=C/C(=O)NC(=S)Nc1ccccn1	6	3	1	31	5	1.4*
CCC1Oc2ccccc2C(=O)N(CC(=O)c2ccc3c(c2)OCCO3)C1=O (stereo unspecified)	-4	-2	-1	69*	5	-1
O=C(c1ccccc1)c1nn(-c2ccc(Cl)cc2)cc1C(=O)c1cc2ccccc2oc1=O	nt	4	1	-2	-1	1.1*
COc1cccc(S(=O)(=O)N[C@H]2C=C[C@@H](CC(=O)NCc3ccccc3)O[C@H]2CO)c1	nt	nt	nt	3	nt	nt
COc1ccc(-c2coc3cc(O[C@@H]4O[C@H](CO)[C@@H](O)[C@H](O)[C@H]4O)c(OC)cc3c2=O)cc1	25	0	1	47*	7	-1
O=C(CCc1ccccc1)Nc1ccc(NC(=O)c2ccco2)nc1	36*	3	1	36	8	0
C[C@H]1CN([C@@H](C)CO)C(=O)c2cccc(NC(=O)Nc3ccc(F)cc3)c2O[C@@H]1CN(C)C(=O)NC1CCCCC1	nt	nt	nt	-2	nt	nt
CCOC(=O)c1c(NC(=O)CCS(=O)(=O)c2ccccc2)sc2c1CCN(C(C)C)C2	-1	2	4.0*	-2	0	-1
O=C(C[C@@H]1C[C@H]2c3cc(NC(=O)C4CCOCC4)ccc3O[C@H]2[C@H](CO)O1)NCc1ccc(Cl)cc1	nt	nt	nt	-3	nt	nt
CCc1ccc(OCc2ccc(C(=O)NCc3ccccn3)o2)cc1	nt	1	0	46*	1	-1
O=C(O)c1ccc(CSc2nnc(-c3ccccc3)n2-c2ccccc2)cc1	35*	-1	0	nt	0	-1
CO[C@@H]1CN(C)C(=O)c2cc(NC(=O)Nc3c(C)noc3C)ccc2OC[C@@H](C)N(C)C[C@H]1C	nt	nt	nt	-1	nt	nt
O=C(CNC(=O)c1ccco1)Nc1ccc(Br)cc1	18	1	1	42*	6	-1
CCOC(=O)c1cnn2c(C)cc(-c3ccc(F)cc3)nc12	nt	2	3	12	12*	0
CCOC(=O)C1(Cc2cccc(OC)c2)CCCN(C(=O)c2cc(CC(C)C)[nH]n2)C1 (stereo unspecified)	0	5	3.8*	nt	9	0
O=C(C[C@@H]1CC[C@@H]2[C@H](COC[C@H](O)CN2S(=O)(=O)c2ccccc2)O1)N[C@@H]1CCN(Cc2ccccc2)C1	nt	nt	nt	3	nt	nt
